We go through 25 compounds from PubChem BioAssay (NCATS).

Each structure is given as a SMILES string. “And” between values parts separate entries of the source, which are not always exact repeats. Identical values can stand only once. Results filed as inconclusive are left out. Unmarked numbers belong to inactive results. The source made the active and inactive calls. Calls follow the shape of the dose curve; as a rule, active = well fitted cell-killing curve with a large enough effect; inconclusive = small, poorly fitted or top-dose-only effect, or effect the other way; inactive = no such curve, though single readings can be large or run the other way.

The nature of test [1]: Viability qHTS for spleen associated tyrosine kinase inhibitor (SYKi) naive MV4-11 cells (AID 1963823). Also: nearly all actives have a fitted effect of over 40% in size. Summed up:
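Viability of MV4-11 AML cells lacking prior SYK inhibitor exposure is scored by CellTiter-Glo luminescence following 72 hr compound incubation at 37 C, 5% CO2, seeded at 500 cells per well.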
In general terms: In qHTS, concentration-response curves come from the screen itself.

A short description of test [2]: Viability qHTS for spleen associated tyrosine kinase inhibitor (SYKi) drug resistant MV4-11 cells (AID 1963824). Also: nearly all actives have a fitted effect of over 35% in size. Summed up: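 SYK-inhibitor-resistant MV4-11 AML cells were seeded at 500 per well onto compound and cultured 72 hours (37 °C, 5% CO2). CellTiter-Glo was then added, and after 10 min at room temperature, luminescence gave viability.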
Potency is read from the fitted curve at half-maximal effect.

As to `Cc1nc2ccc(CN(C)c3ccc(C(=O)NC(CCC(=O)O)C(=O)O)s3)cc2c(=O)[nH]1` (stereo not given), the Potency in test [1] was 0.0065 µM (active); in test [2], 0.0073 µM (active).
As for `NC(=O)c1cnc(NCCc2ccc(O)c(Cl)c2)nc1NCc1ccccc1`, the results for the Potency in test [1] and in test [2] were 0.0231 µM (active) and 0.0259 µM (active), respectively.
Taken in the same sequence, the figures for `CC(C)c1ccc2c(c1)C(O)CC1C(C)(C(=O)O)CCCC21C` (stereo not given) were “inactive” and “inactive”.
As to `CCN=C1N[C@@H]2[C@@H](O)[C@H](O)[C@@H](CO)O[C@@H]2S1`, the Potency result in test [1] and in test [2] was “inactive” in each case.
On to `CC(=O)O[C@@H]1[C@@H](O)[C@H](C)O[C@@H](O[C@H]2[C@@H]3C=CO[C@@H](O[C@@H]4O[C@H](CO)[C@@H](O)[C@H](O)[C@H]4O)[C@@H]3[C@@]3(CO)O[C@@H]23)[C@@H]1OC(=O)/C=C/c1ccccc1`, for which the Potency result in test [1] and in test [2] was “inactive” throughout.
For `COc1ccc(OC(=O)N(CC(=O)O)Cc2ccc(OCCc3nc(-c4ccccc4)oc3C)cc2)cc1`, the Potency entry in test [1] and in test [2] was “inactive” each time.
For `Cc1nc(Nc2cnn(C3CCNCC3)c2)nc2c1N(C)C(=O)c1cc3ccccc3cc1N2C`, the Potency in test [1] is 3.66 µM (active); in test [2], 6.51 µM (active).
With `Cc1cc(C)c(CNC(=O)c2cc(-c3ccc(N4CCN(C)CC4)nc3)cc3c2c(C)cn3C(C)C)c(=O)[nH]1`, the Potency was 13.2 µM (active) and 18.6 µM (active) in test [1]; 14.8 µM (active) and 16.6 µM (active) in test [2].
Consider `C=C1CCC(OC(C)=O)C2(C)CC3(O)OC(=O)C(C)=C3CC12` (stereo not given), for which the Potency entry in test [1] and in test [2] was “inactive” each time.
As for `CCOC(=O)C(CCc1ccccc1)NC1CSC(c2cccs2)CN(CC(=O)O)C1=O` (stereo not given), the results for the Potency in test [1] and in test [2] were 25.9 µM (active) and 6.51 µM (active), respectively.
Taken in the same sequence, the figures for `Cc1cc(C(=O)Nc2cccc(C(=O)Nc3cccc(C(F)(F)F)c3)c2)on1` were “inactive” and “inactive”.
Consider `Cc1ccc(-c2nn(C(C)(C)C)c3ncnc(N)c23)cc1`, for which the Potency in test [1] was 3.66 µM (active); in test [2] it was 8.2 µM (active).
Take `CC(C)c1ccc(CO)cc1O[C@@H]1O[C@H](CO)[C@@H](O)[C@H](O)[C@H]1O`: the Potency result in test [1] and in test [2] was “inactive” throughout.
With `C=C1/C(=C/C=C2\CCC[C@]3(C)[C@@H]([C@H](C)/C=C/[C@H](O)C4CC4)CC[C@@H]23)C[C@@H](O)C[C@@H]1O`, the Potency in test [1] is 0.0326 µM (active); in test [2], 0.731 µM (active).
On to `C[C@H]1[C@H](C)CC[C@]2(C(=O)O[C@@H]3O[C@H](CO)[C@@H](O)[C@H](O)[C@H]3O)CC[C@]3(C(=O)O)C(=CCC4[C@@]5(C)CC[C@H](O[C@@H]6O[C@H](CO)[C@@H](O)[C@H](O)[C@H]6O)C(C)(C)C5CC[C@]43C)[C@H]12` (stereo not given in full), for which the viability (% of control) in test [1] is 69.7% [at 9.25 µM]. The viability, % of control in test [2] is 96% [at 9.25 µM].
As to `CCN(CCN(C)C)C(=O)CNCc1cc(C(N)=O)ccn1`, the Potency entry in test [1] and in test [2] was “inactive” throughout.
Take `O=C(C[C@@H]1C(C(=O)O)=CO[C@@H](O[C@@H]2O[C@H](CO)[C@@H](O)[C@H](O)[C@H]2O)/C1=C\CO)OCCc1ccc(O)c(O)c1`: the Potency result in test [1] and in test [2] was “inactive” in each case.
For the compound `CC(C)CC(c1c(O)c(C=O)c(O)c(C=O)c1O)C1CCC(C)(O)C2CC(C(C)(C)O)CCC12C` (stereo not given), the Potency result in test [1] and in test [2] was “inactive” in each case.
With `CCC1CC2C(C)=CC3CCCCC3C2(C)C2(OC(=O)C(C)(O)OC2=O)O1` (stereo not given), the Potency in test [1] was 12.8 µM (active); in test [2], 10.1 µM (active).
For `O=C(Nc1ccccc1)c1ccc(Nc2nnc(-c3ccc(O)cc3)c3ccccc23)cc1`, the values for the Potency in test [1] and in test [2] were 16.4 µM (active) and 23.1 µM (active), respectively.
As for `Cc1ccc(C(=O)N(CCCN)C(c2oc3cc(Cl)ccc3c(=O)c2Cc2ccccc2)C(C)C)cc1` (stereo not given), the Potency entry in test [1] and in test [2] was “inactive” throughout.
On to `CC1(C)CC[C@]2(C(=O)O[C@@H]3O[C@H](CO)[C@@H](O)[C@H](O)[C@H]3O)CC[C@]3(C)C(=CCC4[C@@]5(C)C[C@@H](O)[C@H](O)[C@](C)(C(=O)O)C5CC[C@]43C)C2C1O` (stereo not given in full), for which the Potency result in test [1] and in test [2] was “inactive” throughout.
In the case of `CC(C)=CCc1cc(C(O)C2NC(=O)CNC(=O)C(Cc3c[nH]c4ccccc34)NC(=O)C3CCCN3C(=O)CNC(=O)C(C(C)C)NC(=O)CNC2=O)ccc1O` (stereo not given), in test [1], the viability (% of control) is 78.4% [at 9.25 µM]. The viability, % of control in test [2] was 92.7% [at 9.25 µM].
For `CC1(C(=O)O)CC[C@]2(C(=O)OC3OC(CO)C(O)C(O)C3O)CC[C@]3(C)C(=CCC4[C@@]5(C)CC[C@H](OC6OCC(O)C(O)C6OC6OC(CO)C(O)C(O)C6O)C(C)(C)C5CC[C@]43C)C2C1` (stereo not given in full), in test [1], the viability (% of control) is 68.3% [at 9.25 µM]. Also, the viability, % of control in test [2] is 78.9% [at 9.25 µM].
Regarding `O=C(Nc1cccc(Nc2cc(Nc3cccc(C(F)(F)F)c3)ncn2)c1)C1CC1`, the Potency in test [1] was 0.164 µM (active); in test [2] it was 0.259 µM (active).
